Hits are enriched below; roughly 7.6% of the tested compounds scored in any of these assays.
KB-3-1 tox: KB-3-1 parental cell cytotoxicity; KB-3-1 viability, CellTiter-Glo ATP luminescence, 72 h; Potency, µM (doses to about 46.1 µM), actives largely listed as cytotoxic; 400,000 compounds, 1.4% hits; further: potency means the concentration at half of the fitted maximal effect; on the % scale 0 is the no-effect control and ±100 the full control effect; nearly all actives have a fitted effect of over 60% in size
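Using CellTiter-Glo luminescence, growth of non-resistant KB-3-1 adenocarcinoma cells is assessed 72 h after pin-tool compound addition at 37 °C. Normalized responses across the concentration series yield fitted curves.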
hERG WT inh: KCNH2 (human, wildtype) channel inhibition. Q12809. U2OS, BacMam KCNH2, thallium flux FluxOr; hits give low values. activity change, % at 1.84 µM. 340,000 compounds, 0.37% hits;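 active means maximum activity change below -70%; inconclusive means maximum activity change between -70% and -50%; inactive means maximum activity change above -50%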; further: on the % scale 0 is the no-effect control and ±100 the full control effect
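U2OS cells transduced with wild-type KCNH2 virus are loaded with FluxOr dye for 45 min, and thallium flux is measured in kinetic reads before and after stimulation buffer. Rate constants are normalized to DMSO controls.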
KCNH2 3.1 inh: inhibitors of human KCNH2 3.1 potassium channel isoform | 340,000 compounds, 0.95% hits | AID 720553 | activity change, % (tested at about 1.8 µM) | U2OS KCNH2 3.1, thallium flux FluxOr; hits give low values;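 active means maximum activity change below -70%; inconclusive means maximum activity change from -70% to -50%; inactive means maximum activity change above -50%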;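 further: thallium influx rate constant from kinetic fluorescence after stimulation buffer; on the % scale 0 is the no-effect control and ±100 the full control effect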
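U2OS cells transduced with KCNH2 3.1 mutant virus (1.77 x 10^8 /mL, 4 h), plated overnight at 37 C, loaded 45 min with FluxOr dye plus Red40 quencher. Thallium flux rate constant from kinetic reads after stimulation buffer, normalised to controls.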
KB-V1 MDR tox: KB-V1 MDR subline cytotoxicity; KB-V1 MDR cells viability, CellTiter-Glo, 72 h; Potency, µM (titrated, usually from 46.1 µM), usual class: cytotoxic; 400,000 compounds, 3.4% hits; AID 1347076; further: potency means the concentration at half of the fitted maximal effect; on the % scale 0 is the no-effect control and ±100 the full control effect; nearly all actives have a fitted effect of over 60% in size
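Cytotoxicity toward P-gp-expressing KB-V1 cells was determined as loss of CellTiter-Glo luminescence after 72 h at 37 degrees C. Compounds were tested in quantitative HTS format across a concentration range, with curves fitted to normalized data.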
MCF10A rereplic: inducers of DNA re-replication in MCF 10A breast cells; MCF 10A DNA re-replication, Hoechst nuclear intensity, 48 h; Potency, µM (series often up to 46.1 µM), for the others: top-dose activity, positive = re-replication, hits mostly activators; 350,000 compounds, 2.9% hits; AID 624296; further: potency means the concentration at half of the fitted maximal effect; % of control where 0% means no effect; nearly all actives have a fitted effect of over 50% in size
SW480 rerep: inducers of DNA re-replication in SW480 colon cancer cells. 340,000 compounds, 1.8% hits. Potency, µM (doses to about 46.1 µM), for inactives: top-dose re-replication activation, hits mostly activators. SW480 DNA re-replication, Hoechst DNA content imaging, 48 h; further: potency means the concentration at half of the fitted maximal effect; % of control where 0% means no effect; nearly all actives have a fitted effect of over 55% in size
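250 cells/well; 23 nL cpd via pin tool; 48 hr, 37 C, 5% CO2; Hoechst 40 min; imager read of total nuclear intensity, ex 405/em 500-530 nm.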
Numbers without * were called inactive; i = inactive; ? = inconclusive; · = no result given. Unless noted, the call rests on the fitted dose curve; in most records, active means well fitted curve in the direction sought with a large enough effect; inconclusive means small, poorly fitted or top-dose-only effect, or another doubt; inactive means no such curve, though single readings can be large; an effect the other way counts as inactive or inconclusive.

SMILES | KB-3-1 tox | hERG WT inh | KCNH2 3.1 inh | KB-V1 MDR tox | MCF10A rereplic | SW480 rerep
O=C(CSc1ccc(-c2ccccn2)nn1)NCc1ccccc1 | i | -115* | 2 | ? | 4% | -8%
C[C@H](CO)N1C[C@H](C)[C@H](CN(C)S(=O)(=O)c2ccc(C#N)cc2)OCc2cnnn2CCCC1=O | i | -2 | -32 | i | · | ·
O=C(COC(=O)/C=C/c1ccc([N+](=O)[O-])cc1)NC(c1ccccc1)c1ccccc1 | i | -133* | -11 | i | 23µM* | 20%
CCSc1nnc(NC(=O)CSc2nc3c(c(=O)n2CC)SC(C)C3)s1 (stereo not drawn) | 6.5µM* | 13 | -15 | 2.6µM* | 10% | -2%
CCOc1cc(CNC(=O)c2ccc3c(c2)nc2n3CCCCC2)ccc1OC | i | · | · | i | · | ·
CCOC(=O)/C=c1\s/c(=C\c2ccc3cc(OC)ccc3c2)c(=O)n1CC(=O)NCc1ccc2c(c1)OCO2 | 18µM* | -1 | -1 | ? | 18% | 5%
COCCn1c(=NC(=O)/C=C/c2ccccc2)sc2cc(NC(C)=O)ccc21 | ? | -1 | 6 | ? | 11% | 7%
COc1ccc(-c2cn(-c3ccc(C)c(C)c3)c(=S)[nH]2)cc1OC | i | 22 | 8 | i | 9% | 0%
CCCCCn1c(Sc2nc3ccccc3s2)nc2c1c(=O)[nH]c(=O)n2C | i | 6 | -8 | i | -6% | -2%
COc1ccc(C2c3ccc4ccccc4c3Oc3ncn(CCN4CCOCC4)c(=N)c32)cc1OC (stereo not drawn) | i | 1 | 19 | i | 0% | -3%
CC1CC1C(=O)Nc1nc(-c2ccc(Cl)s2)cs1 (stereo not drawn) | ? | 12 | -4 | 13µM* | 10% | 4%
Cc1ccc(NS(=O)(=O)c2ccc3oc(=O)ccc3c2)cc1Cl | i | 3 | 20 | ? | -2% | 0%
O=C(CSc1nnc(CN2CCOCC2)n1-c1ccc(Cl)cc1)Nc1ccc2c(c1)OCO2 | i | 2 | 4 | 10µM* | 1% | 2%
COc1ccc(NC(=O)c2nc(C)c(C3(C)CC(c4cccnc4)=NO3)s2)cc1 (stereo not drawn) | 4.6µM* | 27 | -14 | ? | ? | 7.3µM*
CCOc1ccc(S(=O)(=O)NC(Cc2c[nH]c3ccccc23)C(=O)O)cc1 (stereo not drawn) | i | -1 | 1 | i | -12% | -14%
COc1ccc(C2CC(c3ccccc3OC(C)=O)=NN2C(C)=O)cc1 (stereo not drawn) | ? | -19 | 4 | ? | 9% | 16µM*
Cc1ccc(N2C(=O)CN(Cc3cccs3)C2=S)cc1C | i | -1 | -2 | i | -1% | 6%
COc1ccc(NC(C)=O)cc1CNC(=O)COc1ccccc1C(=O)Nc1cccc(C)c1C | i | -1 | -16 | ? | 5% | 3%
CC1CCC(NC(=O)c2cccc(S(=O)(=O)NCc3ccccc3)c2)CC1 (stereo not drawn) | i | 3 | 2 | i | 5% | -26%
CCOc1ccc(S(=O)(=O)N2CCN(C(=O)c3ccc(C)c(S(=O)(=O)N4CCOCC4)c3)CC2)cc1 | ? | 13 | -5 | 21µM* | 9% | 3%
Fc1ccc(-c2ccc3c(c2)C2CC3CCN2Cc2ccc3c(c2)OCO3)cc1 (stereo not drawn) | i | -37 | · | i | ? | 4%
Cn1cc(CN2CCN(c3ncccn3)CC2)c(-c2cccc(Cl)c2)n1 | i | 11 | -8 | ? | 21µM* | 6%
COc1ccc(NC(=O)CCOc2ccc(C)cc2)cc1S(=O)(=O)N1CCOCC1 | i | -17 | -17 | 18µM* | 1% | -9%
COc1ccc(S(=O)(=O)N2CCC(C(=O)Nc3ccc4c(c3)OCCO4)CC2)cc1OC | i | -25 | 13 | 18µM* | 2% | 9%
Cc1oc(-c2ccc(C(=O)NCc3ccccc3Cl)cc2)nc1CN1CCc2ccccc21 | 5.8µM* | · | · | ? | · | ·
SMILES | KB-3-1 tox | hERG WT inh | KCNH2 3.1 inh | KB-V1 MDR tox | MCF10A rereplic | SW480 rerep
O=C(OCc1cccc(Cl)c1)c1cc([N+](=O)[O-])ccc1N1CCOCC1 | ? | 5 | -18 | ? | ? | ?
O=c1[nH]c(=O)c2cn[nH]c2[nH]1 | i | 18 | 13 | i | -2% | -77%
C=CCn1c(COc2ccccc2F)nnc1SCC(=O)Nc1cc2oc3ccccc3c2cc1OC | ? | 0 | -7 | ? | 12% | 4%
CCOC(=O)c1c(C=O)c(C)n(Cc2ccc(Cl)cc2)c1C | i | -3 | 3 | 3.7µM* | 12µM* | 1%
CCOC(=O)N1CCC2(CC1)C(C#N)=C(N)Oc1c2sc2nc(C)cc(C)c12 | i | -8 | 14 | i | 7.3µM* | ?
O=C(COC(=O)c1c2c(nc3ccccc13)/C(=C\c1ccco1)CC2)NC1CCCC1 | · | -8 | 1 | · | ? | 6.5µM*
O=C(CCC(=O)OCC(=O)c1ccccc1)Nc1cccc2cccnc12 | i | -6 | 2 | i | 16µM* | 18µM*
CCN1C(=O)S/C(=C/c2ccc(Sc3nc4ccccc4[nH]3)o2)C1=O | i | 6 | -10 | ? | ? | 1.5µM*
CCCN1CCc2c(sc(NC(=O)CCS(=O)(=O)c3ccccc3)c2C(N)=O)C1 | · | -21 | 13 | · | 21µM* | 18µM*
COc1ccccc1N1CCN(C2CCN(C(=O)c3ccc(F)cc3)CC2)CC1 | i | 3 | 4 | i | 1% | 1%
N#C/C(=C/c1ccc(Sc2nc3ccccc3[nH]2)o1)c1ccccc1F | i | 42 | 1 | 3.7µM* | 20% | ?
CC(=O)c1ccc(OCC(=O)c2cc(C)n(-c3ccc4c(c3)OCO4)c2C)cc1 | ? | -8 | -15 | 8.2µM* | 6% | 2%
O=C(Nc1ccc(N2CCOCC2)cc1)c1ccc([N+](=O)[O-])o1 | i | 0 | -4 | ? | 4.6µM* | 1.3µM*
CC1(C)c2[nH]c3ccccc3c2C[C@H]2C(=O)N(Cc3cccc(F)c3)C(=O)N21 | ? | · | · | i | ? | ?
CCOC(=O)C1CCN(C(=O)c2cc(S(=O)(=O)N3CCCCCC3)ccc2OC)CC1 | i | -12 | -7 | i | 4% | -4%
CN(CC(=O)Nc1ccc(OC(F)(F)F)cc1)C(=O)c1ccccc1SCC(=O)N1CCCC1 | 16µM* | -4 | -11 | 7.3µM* | -8% | -1%
CCOc1[nH]n(-c2ccccc2)c(=O)c1C=Nc1ccc(OC)cc1 | i | -2 | 0 | i | -3% | -8%
COc1ccc(C(C(=O)NC2CCCC2)N(C(=O)c2snc(-c3ccc(F)cc3)c2N)c2ccccc2)cc1 (stereo not drawn) | i | 1 | -28 | i | 2% | 17%
Brc1ccc2[nH]c3c(c2c1)CCC3 | ? | -10 | 1 | i | -1% | 14%

Screens (PubChem BioAssay)
